# Experimental data published in PMC7862700, “An all-to-all approach to the identification of sequence-specific readers for epigenetic DNA modifications on cytosine”.
# How the values were obtained:
# Test in all cases: DAPPL (digital affinity profiling via proximity ligation, sequencing); 10 mM Tris-HCl pH 7.5, 50 mM NaCl, 1 mM DTT, 4% glycerol, room temperature, 30 min; GST-TFs on glutathione beads, 16-mer random dsDNA library, 0.1% formaldehyde crosslink after washing; high values mean tight binding
# FEV = target: T1, FEV (Homo sapiens, UniProt Q99581 1-238); details: protein: recombinant; tags: N-terminal GST; dsDNA, one strand shown
# T1 sequence: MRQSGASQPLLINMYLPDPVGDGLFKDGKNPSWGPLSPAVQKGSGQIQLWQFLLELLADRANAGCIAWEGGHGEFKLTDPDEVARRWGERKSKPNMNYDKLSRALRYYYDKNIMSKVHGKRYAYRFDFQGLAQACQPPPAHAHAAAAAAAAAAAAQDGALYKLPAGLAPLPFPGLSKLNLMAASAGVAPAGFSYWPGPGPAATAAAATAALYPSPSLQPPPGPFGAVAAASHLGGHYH
# Summary of the method: (§1)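 Human transcription factors were made in yeast as GST fusions, captured on glutathione beads and barcoded with DNA. With a tag-only sample included, the pool was incubated with 200 nmole of a random double-stranded 16-mer DNA library in Tris/NaCl/DTT/glycerol buffer at room temperature for 30 min, then crosslinked with 0.1% formaldehyde after washing, ligated by proximity, amplified and sequenced. For binding signal, each hexamer's read frequency for a factor is divided by its frequency for the tag-only sample.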
# ETV5 = ETV5 (Homo sapiens, UniProt P41161 1-510); details: protein: recombinant; tags: N-terminal GST; dsDNA, one strand shown
# Summary of the method: as §1
# HSF1 = HSF1 (Homo sapiens, UniProt Q00613 1-529); details: protein: recombinant; tags: N-terminal GST; chain copies: 3; dsDNA, one strand shown
# Summary of the method: as §1
# SPIC = target: T2, SPIC (Homo sapiens, UniProt Q8N5J4 1-248); details: protein: recombinant; tags: N-terminal GST; dsDNA, one strand shown
# T2 sequence: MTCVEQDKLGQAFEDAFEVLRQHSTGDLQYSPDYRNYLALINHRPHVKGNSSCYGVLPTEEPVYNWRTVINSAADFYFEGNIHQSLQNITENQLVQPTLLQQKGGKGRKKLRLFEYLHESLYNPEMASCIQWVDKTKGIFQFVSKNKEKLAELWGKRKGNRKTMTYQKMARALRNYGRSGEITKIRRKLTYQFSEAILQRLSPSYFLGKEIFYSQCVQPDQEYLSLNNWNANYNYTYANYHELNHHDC
# Summary of the method: as §1
# ELF4 = ELF4 (Homo sapiens, UniProt Q99607 1-663); details: protein: recombinant; tags: N-terminal GST; dsDNA, one strand shown
# Summary of the method: as §1
# ELK4 = target: T3, ELK4 (Homo sapiens, UniProt P28324-2 1-405); details: protein: recombinant; tags: N-terminal GST; dsDNA, one strand shown
# T3 sequence: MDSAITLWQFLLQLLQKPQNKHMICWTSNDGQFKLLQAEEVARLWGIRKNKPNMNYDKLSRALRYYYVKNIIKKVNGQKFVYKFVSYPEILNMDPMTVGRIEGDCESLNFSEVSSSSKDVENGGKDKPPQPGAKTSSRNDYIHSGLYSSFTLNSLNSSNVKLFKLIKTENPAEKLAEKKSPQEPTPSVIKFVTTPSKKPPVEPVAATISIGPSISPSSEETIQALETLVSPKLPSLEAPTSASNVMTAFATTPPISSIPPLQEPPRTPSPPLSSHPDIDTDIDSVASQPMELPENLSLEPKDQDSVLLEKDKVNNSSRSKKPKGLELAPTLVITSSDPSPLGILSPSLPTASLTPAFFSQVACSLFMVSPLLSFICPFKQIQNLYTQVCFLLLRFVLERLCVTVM
# Summary of the method: as §1
# ETV2 = target: T4, ETV2 (Homo sapiens, UniProt O00321 1-342); details: protein: recombinant; tags: N-terminal GST; dsDNA, one strand shown
# T4 sequence: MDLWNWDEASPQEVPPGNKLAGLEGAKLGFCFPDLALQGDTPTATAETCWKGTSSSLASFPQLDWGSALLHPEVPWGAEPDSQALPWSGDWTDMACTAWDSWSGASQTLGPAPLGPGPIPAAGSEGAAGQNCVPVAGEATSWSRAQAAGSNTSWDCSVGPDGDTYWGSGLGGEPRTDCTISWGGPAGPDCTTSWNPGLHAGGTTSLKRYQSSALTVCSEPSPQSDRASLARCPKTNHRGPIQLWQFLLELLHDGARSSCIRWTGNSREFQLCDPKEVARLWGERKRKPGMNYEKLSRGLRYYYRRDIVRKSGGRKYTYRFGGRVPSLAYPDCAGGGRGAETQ
# Summary of the method: as §1
# ELF3 = target: T5, ELF3 (Homo sapiens, UniProt P78545 1-371); details: protein: recombinant; tags: N-terminal GST; dsDNA, one strand shown
# T5 sequence: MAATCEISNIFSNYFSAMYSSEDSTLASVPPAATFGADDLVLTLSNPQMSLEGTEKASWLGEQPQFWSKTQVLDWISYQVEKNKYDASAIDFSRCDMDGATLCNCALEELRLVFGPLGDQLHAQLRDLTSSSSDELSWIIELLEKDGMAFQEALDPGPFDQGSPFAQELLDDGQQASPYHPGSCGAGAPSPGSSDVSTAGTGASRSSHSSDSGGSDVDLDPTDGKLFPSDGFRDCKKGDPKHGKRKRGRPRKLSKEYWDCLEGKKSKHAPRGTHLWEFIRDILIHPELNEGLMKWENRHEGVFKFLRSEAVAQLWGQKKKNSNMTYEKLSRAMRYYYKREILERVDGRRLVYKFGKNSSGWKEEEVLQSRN
# Summary of the method: as §1
# CRX = CRX (Homo sapiens, UniProt O43186 1-299); details: protein: recombinant; tags: N-terminal GST; dsDNA, one strand shown
# Summary of the method: as §1
# ETV1 = ETV1 (Homo sapiens, UniProt P50549 1-477); details: protein: recombinant; tags: N-terminal GST; dsDNA, one strand shown
# Summary of the method: as §1
# ERF = target: T6, ERF (Homo sapiens, UniProt P50548 1-548); details: protein: recombinant; tags: N-terminal GST; dsDNA, one strand shown
# T6 sequence: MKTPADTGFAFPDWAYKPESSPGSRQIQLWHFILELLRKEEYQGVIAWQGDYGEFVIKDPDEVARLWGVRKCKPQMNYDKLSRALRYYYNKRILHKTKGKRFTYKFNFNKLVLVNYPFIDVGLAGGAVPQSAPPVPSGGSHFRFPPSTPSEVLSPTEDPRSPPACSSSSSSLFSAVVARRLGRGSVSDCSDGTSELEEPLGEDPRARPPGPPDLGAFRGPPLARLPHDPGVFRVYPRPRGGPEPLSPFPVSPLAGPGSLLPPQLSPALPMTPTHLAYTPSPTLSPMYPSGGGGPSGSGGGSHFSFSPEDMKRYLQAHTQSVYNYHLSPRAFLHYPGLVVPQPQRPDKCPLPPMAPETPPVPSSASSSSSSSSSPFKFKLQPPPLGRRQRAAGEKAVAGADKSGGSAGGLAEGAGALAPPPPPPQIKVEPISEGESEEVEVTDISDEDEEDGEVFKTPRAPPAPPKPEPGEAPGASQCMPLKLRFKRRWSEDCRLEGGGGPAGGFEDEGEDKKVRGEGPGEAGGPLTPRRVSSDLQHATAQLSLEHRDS
# Summary of the method: as §1
# ETV3L = target: T7, ETV3L (Homo sapiens, UniProt Q6ZN32 1-361); details: protein: recombinant; tags: N-terminal GST; dsDNA, one strand shown
# T7 sequence: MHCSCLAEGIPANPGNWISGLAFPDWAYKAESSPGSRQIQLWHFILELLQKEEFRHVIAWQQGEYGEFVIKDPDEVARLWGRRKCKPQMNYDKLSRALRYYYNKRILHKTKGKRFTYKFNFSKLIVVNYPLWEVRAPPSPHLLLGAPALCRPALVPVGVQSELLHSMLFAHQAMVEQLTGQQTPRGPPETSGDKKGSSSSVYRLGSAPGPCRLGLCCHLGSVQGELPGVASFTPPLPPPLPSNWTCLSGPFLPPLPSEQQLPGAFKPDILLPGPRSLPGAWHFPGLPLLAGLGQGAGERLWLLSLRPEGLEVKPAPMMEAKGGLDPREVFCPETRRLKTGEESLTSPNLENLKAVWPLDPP
# Summary of the method: as §1
# ETS2 = target: T8, ETS2 (Homo sapiens, UniProt P15036 1-469); details: protein: recombinant; tags: N-terminal GST; dsDNA, one strand shown
# T8 sequence: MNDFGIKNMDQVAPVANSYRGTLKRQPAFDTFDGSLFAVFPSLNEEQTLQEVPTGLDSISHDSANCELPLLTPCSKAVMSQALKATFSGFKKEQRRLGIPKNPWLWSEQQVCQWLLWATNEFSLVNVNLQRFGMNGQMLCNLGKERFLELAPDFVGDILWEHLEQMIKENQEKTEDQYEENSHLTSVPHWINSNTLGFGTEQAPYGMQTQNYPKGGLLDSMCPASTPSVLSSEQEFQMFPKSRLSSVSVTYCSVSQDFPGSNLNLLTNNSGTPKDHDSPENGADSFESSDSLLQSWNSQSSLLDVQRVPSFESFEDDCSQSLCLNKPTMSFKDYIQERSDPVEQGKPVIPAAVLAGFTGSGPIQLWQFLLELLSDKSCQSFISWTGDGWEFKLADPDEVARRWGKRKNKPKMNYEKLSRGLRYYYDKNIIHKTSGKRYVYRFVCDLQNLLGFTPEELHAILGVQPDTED
# Summary of the method: as §1
# SPDEF = target: T9, SPDEF (Homo sapiens, UniProt O95238 1-335); details: protein: recombinant; tags: N-terminal GST; dsDNA, one strand shown
# T9 sequence: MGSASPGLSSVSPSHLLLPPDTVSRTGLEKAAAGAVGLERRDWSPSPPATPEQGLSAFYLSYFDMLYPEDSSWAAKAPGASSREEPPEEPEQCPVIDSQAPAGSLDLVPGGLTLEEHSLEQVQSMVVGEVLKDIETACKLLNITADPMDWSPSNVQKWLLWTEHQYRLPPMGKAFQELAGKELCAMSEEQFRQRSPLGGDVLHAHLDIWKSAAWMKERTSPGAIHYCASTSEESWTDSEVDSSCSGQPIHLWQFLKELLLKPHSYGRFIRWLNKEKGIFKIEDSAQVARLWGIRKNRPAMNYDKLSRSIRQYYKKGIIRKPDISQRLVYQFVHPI
# Summary of the method: as §1
# ETV7 = target: T10, ETV7 (Homo sapiens, UniProt Q9Y603 1-341); details: protein: recombinant; tags: N-terminal GST; dsDNA, one strand shown
# T10 sequence: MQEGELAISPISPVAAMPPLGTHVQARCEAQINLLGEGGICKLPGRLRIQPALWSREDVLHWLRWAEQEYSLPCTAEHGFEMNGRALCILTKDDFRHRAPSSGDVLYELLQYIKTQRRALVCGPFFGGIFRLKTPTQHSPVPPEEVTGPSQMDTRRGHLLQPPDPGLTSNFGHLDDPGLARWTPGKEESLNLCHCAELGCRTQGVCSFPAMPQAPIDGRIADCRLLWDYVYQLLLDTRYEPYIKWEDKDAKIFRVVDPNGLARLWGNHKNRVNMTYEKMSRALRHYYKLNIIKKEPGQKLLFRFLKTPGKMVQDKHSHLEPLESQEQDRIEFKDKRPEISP
# Summary of the method: as §1
# ELF5 = target: T11, ELF5 (Homo sapiens, UniProt Q9UKW6-2 1-255); details: protein: recombinant; tags: N-terminal GST; dsDNA, one strand shown
# T11 sequence: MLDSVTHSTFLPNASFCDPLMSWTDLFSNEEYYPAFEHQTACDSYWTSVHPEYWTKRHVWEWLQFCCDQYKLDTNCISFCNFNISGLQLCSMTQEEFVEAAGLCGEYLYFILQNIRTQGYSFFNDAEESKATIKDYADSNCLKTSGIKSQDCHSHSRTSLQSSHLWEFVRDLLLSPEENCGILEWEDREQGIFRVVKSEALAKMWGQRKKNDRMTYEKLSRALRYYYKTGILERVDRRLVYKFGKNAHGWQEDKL
# Summary of the method: as §1
# ETV3 = target: T12, ETV3 (Homo sapiens, UniProt P41162-2 1-143); details: protein: recombinant; tags: N-terminal GST; dsDNA, one strand shown
# T12 sequence: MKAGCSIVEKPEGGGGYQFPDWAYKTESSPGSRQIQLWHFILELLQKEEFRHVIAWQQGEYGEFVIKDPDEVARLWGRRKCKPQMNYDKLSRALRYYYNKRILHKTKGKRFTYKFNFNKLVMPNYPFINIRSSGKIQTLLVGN
# Summary of the method: as §1
# ETV6 = ETV6 (Homo sapiens, UniProt P41212 1-452); details: protein: recombinant; tags: N-terminal GST; dsDNA, one strand shown
# Summary of the method: as §1
# Sequence of ETV1 (P50549 whole entry): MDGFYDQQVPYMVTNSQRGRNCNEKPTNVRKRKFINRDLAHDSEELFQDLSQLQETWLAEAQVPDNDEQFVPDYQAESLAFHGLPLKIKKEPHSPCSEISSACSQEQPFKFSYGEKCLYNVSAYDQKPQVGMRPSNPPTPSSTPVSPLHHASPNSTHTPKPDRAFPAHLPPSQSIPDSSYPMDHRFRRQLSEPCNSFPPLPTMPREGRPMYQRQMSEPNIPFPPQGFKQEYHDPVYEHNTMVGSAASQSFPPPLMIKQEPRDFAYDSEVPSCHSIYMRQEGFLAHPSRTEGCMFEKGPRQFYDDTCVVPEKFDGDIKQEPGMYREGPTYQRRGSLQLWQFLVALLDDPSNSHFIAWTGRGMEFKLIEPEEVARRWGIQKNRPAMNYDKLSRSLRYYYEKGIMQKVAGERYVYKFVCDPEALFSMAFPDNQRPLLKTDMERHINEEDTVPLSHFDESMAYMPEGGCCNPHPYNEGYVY
# Sequence of ELF4 (Q99607 whole entry): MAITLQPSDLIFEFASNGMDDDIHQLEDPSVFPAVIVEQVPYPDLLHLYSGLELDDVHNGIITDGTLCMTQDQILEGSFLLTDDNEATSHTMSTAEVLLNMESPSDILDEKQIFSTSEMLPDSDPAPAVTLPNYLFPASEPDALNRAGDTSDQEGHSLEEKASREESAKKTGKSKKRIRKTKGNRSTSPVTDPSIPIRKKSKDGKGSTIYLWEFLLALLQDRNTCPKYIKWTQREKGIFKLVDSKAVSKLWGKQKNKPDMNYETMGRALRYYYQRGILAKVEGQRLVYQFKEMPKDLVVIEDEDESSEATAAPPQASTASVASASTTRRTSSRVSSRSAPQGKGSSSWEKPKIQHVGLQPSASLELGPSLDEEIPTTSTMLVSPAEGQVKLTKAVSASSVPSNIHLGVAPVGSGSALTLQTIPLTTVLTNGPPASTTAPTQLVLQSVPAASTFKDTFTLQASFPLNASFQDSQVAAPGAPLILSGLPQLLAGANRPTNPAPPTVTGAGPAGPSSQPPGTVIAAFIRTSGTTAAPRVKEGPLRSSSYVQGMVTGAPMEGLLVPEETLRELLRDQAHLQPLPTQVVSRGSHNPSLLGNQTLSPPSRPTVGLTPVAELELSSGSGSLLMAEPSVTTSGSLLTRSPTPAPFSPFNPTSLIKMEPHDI
# Sequence of ETV5 (P41161 whole entry): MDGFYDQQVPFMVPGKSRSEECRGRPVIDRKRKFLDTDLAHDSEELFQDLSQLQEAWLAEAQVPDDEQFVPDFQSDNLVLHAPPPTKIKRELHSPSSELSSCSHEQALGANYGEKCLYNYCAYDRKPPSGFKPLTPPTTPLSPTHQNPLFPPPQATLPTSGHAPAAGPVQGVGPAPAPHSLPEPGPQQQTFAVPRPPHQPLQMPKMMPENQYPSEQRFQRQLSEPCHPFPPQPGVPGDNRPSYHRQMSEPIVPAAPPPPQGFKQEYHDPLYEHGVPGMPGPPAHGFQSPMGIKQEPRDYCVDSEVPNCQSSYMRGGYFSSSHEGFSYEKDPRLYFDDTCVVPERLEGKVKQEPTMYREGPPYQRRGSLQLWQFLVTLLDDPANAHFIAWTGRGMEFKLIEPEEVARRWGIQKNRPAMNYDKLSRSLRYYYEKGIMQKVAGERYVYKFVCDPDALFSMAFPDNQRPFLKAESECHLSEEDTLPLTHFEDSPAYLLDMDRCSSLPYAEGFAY
# Sequence of CRX (O43186 whole entry): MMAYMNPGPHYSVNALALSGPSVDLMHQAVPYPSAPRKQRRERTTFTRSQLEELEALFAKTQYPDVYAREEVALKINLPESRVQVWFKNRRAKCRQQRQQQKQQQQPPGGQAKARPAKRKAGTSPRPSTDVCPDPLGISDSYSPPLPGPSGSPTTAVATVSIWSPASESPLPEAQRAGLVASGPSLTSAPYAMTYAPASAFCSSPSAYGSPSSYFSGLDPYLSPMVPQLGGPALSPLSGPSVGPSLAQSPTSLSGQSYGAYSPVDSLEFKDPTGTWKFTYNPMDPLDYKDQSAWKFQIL
# Sequence of HSF1 (Q00613 whole entry): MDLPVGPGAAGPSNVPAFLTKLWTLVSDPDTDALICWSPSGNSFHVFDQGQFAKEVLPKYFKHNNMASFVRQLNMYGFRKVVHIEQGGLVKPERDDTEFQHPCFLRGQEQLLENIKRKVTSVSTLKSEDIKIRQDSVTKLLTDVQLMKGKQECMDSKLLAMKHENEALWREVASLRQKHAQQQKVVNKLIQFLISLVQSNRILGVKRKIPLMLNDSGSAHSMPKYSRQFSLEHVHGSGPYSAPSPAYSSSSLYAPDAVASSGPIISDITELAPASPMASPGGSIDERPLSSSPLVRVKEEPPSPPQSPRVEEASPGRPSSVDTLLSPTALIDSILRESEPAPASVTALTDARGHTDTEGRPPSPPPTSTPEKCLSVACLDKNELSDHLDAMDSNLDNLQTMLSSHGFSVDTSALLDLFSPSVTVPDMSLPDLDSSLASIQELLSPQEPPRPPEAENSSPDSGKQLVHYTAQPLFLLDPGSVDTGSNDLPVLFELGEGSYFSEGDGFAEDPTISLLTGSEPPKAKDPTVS
# Sequence of ETV6 (P41212 whole entry): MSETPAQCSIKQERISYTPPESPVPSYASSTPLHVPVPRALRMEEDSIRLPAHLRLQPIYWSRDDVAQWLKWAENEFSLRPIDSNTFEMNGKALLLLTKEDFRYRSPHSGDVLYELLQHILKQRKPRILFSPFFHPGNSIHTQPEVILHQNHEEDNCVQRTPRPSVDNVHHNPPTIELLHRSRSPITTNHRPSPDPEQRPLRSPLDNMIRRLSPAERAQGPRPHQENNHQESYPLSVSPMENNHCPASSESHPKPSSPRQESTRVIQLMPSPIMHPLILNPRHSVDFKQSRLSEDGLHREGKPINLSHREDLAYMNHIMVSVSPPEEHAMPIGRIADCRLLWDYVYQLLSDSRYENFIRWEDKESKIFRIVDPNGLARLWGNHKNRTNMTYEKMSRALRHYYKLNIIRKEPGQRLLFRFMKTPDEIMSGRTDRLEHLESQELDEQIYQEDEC
sequence,measurement,setting,value
TCTGCT,binding signal,FEV,"1.28 fold enrichment (6-mer frequency, TF over GST control)"
same,binding signal,ETV5,"1.29 fold enrichment (6-mer frequency, TF over GST control)"
same,binding signal,HSF1,"1.33 fold enrichment (6-mer frequency, TF over GST control)"
same,binding signal,SPIC,"1.43 fold enrichment (6-mer frequency, TF over GST control)"
same,binding signal,ELF4,"1.3 fold enrichment (6-mer frequency, TF over GST control)"
same,binding signal,ELK4,"1.57 fold enrichment (6-mer frequency, TF over GST control)"
same,binding signal,ETV2,"1.53 fold enrichment (6-mer frequency, TF over GST control)"
same,binding signal,ELF3,"1.11 fold enrichment (6-mer frequency, TF over GST control)"
same,binding signal,CRX,"1.33 fold enrichment (6-mer frequency, TF over GST control)"
same,binding signal,ETV1,"1.32 fold enrichment (6-mer frequency, TF over GST control)"
same,binding signal,ERF,"1.52 fold enrichment (6-mer frequency, TF over GST control)"
same,binding signal,ETV3L,"1.28 fold enrichment (6-mer frequency, TF over GST control)"
same,binding signal,ETS2,"1.29 fold enrichment (6-mer frequency, TF over GST control)"
same,binding signal,SPDEF,"1.21 fold enrichment (6-mer frequency, TF over GST control)"
same,binding signal,ETV7,"1.14 fold enrichment (6-mer frequency, TF over GST control)"
same,binding signal,ELF5,"1.2 fold enrichment (6-mer frequency, TF over GST control)"
same,binding signal,ETV3,"1.32 fold enrichment (6-mer frequency, TF over GST control)"
same,binding signal,ETV6,"1.18 fold enrichment (6-mer frequency, TF over GST control)"
